Hit rate of the full screen: of about 190,000 compounds, about 4,000 (2.1%) were called active. Cut-off read from the data, not from the text of the source: active = inhibition above about 58%; inactive = the rest, inconclusive results apart; tested in S. cerevisiae. What follows is part of a selection rich in actives, with near analogues and random picks from the rest.
Assay: growth inhibition of WT strain, primary screen, mitochondrial fusion inhibitor project, WT and mutant strains, chemical genetic (AID 1362)
Details: mitochondrial fusion phenotypic screen, at 10 µM
[1] = WT strain, growth inhibition, stronger effect = higher value

| SMILES | inhibition [1] | inhibition (mutant strain inhibition) |
| --- | --- | --- |
| Cc1ccc(SCCC(=O)OCC(=O)Nc2ncc(Cl)cc2Cl)cc1 | 2.29% (inactive) | 2.8% |
| N#CC1(C#N)C(C(=O)C23CC4CC(CC(C4)C2)C3)C12CCOCC2 (stereo not drawn) | 21.5% (inactive) | 11.6% |
| Cc1cccc(-n2nc3c(c2NC(=O)c2ccc(Br)o2)CSC3)c1C | 8.72% (inactive) | 6.28% |
| Cc1ccc(-c2csc(N(Cc3ccco3)C(=O)c3cccs3)n2)cc1 | 67.6% (active) | 34.4% |
| CCOC(=O)C1(C)NC(c2ccco2)C2C(=O)N(c3ccccc3)C(=O)C21 (stereo not drawn) | -2.53% (inactive) | -16.9% |
| Cc1nc(N2CCC(C)CC2)c2c(C)c(C(=O)Nc3cc(F)ccc3C)sc2n1 | 64% (active) | -25.2% |
| CCCCCCCCc1c(O)nc(-n2[nH]c(C)c(CCO)c2=O)[nH]c1=O | -1.35% (inactive) | -2.06% |
| O=C(N/N=C/c1ccccn1)c1ccc(S(=O)(=O)N2CCCCCC2)cc1 | 2.23% (inactive) | 0.85% |
| Cc1ccc(NC(=S)N/N=C2/CCCc3c(C)cc(C)cc32)cc1 | 23.1% (inactive) | 23.1% |
| Cc1cccc(NC(=S)NCCN(C2CCCCC2)C2CCCC2)c1 | 6.36% (inactive) | -17.7% |
| CCN(CC)CCNc1nc(-c2ccc(OC(F)F)cc2)c(C)s1 | 14.9% (inactive) | -3.63% |
| COc1cccc(N(Cc2nnc3n2CCCCC3)C(=O)Nc2ccccc2F)c1 | 9.35% (inactive) | 6.31% |
| COc1cc(OC)cc(-c2nnc(N(C)C(=O)c3ccncc3)s2)c1 | -11% (inactive) | -7.45% |
| Cn1nnnc1-c1cc(Cl)cc(Cl)c1 | 0.51% (inactive) | 21.3% |
| COc1ccccc1N1N=C(c2cccs2)CC1c1ccccc1 (stereo not drawn) | 52.7% (inactive) | 33.7% |
| N#CCCN(CCC#N)c1nnc(-c2ccccc2)s1 | 73.6% (active) | -2.41% |
| Cc1cc2ncn(CCCCOc3ccccc3)c2cc1C | 62.5% (active) | 44.6% |
| COc1ccc2c(c1)CCc1c(C(=O)Nc3c(C)n(C)n(-c4ccccc4)c3=O)noc1-2 | -9.3% (inactive) | -13% |
| CC(C)Cn1c(CN(Cc2ccccc2)Cc2ccccc2)nc2c1c(=O)n(C)c(=O)n2C | 85.5% (active) | 23.3% |
| Cc1cc(C)n2nc(SCC(=O)NC(=O)NCc3ccco3)nc2n1 | 8.54% (inactive) | 10.4% |
| CCN(CC)CCN(C(=O)c1ccc(N2C(=O)CCC2=O)cc1)c1nc2cc3c(cc2s1)OCO3 | 2.8% (inactive) | -0.18% |
| CCO[C@H]1OC(C(=O)N2CCCCCCC2)=C[C@@H](c2ccc(C(F)(F)F)cc2)[C@@H]1CCCO | -11% (inactive) | 9.51% |
| COc1ccc(C2CC(=O)Nc3sc(=N)c4c(N)c(C#N)c(N)nc4c32)cc1OC (stereo not drawn) | -16.8% (inactive) | -4.44% |
| Cc1nc(NCCN)c(C#N)c2c1COC(C)(C)C2 | 24.4% (inactive) | 10.2% |
